Experimental findings from PubChem BioAssay AID1626 (SRMLSC, 2009) are described below.

The whole screen tested about 220,000 compounds, of which about 2,000 (0.91%) were called active. Another 2% or so got no clear call; they are omitted. These entries were drawn from the full list. Measured potencies and affinities stand elsewhere. Values without a mark were called inactive. No stated cut-off is given here; in the data, inconclusive means inhibition above about 80% without an active follow-up result; inactive means below that; test concentration not stated here.

The assay in a line: M. tuberculosis H37Rv growth inhibitors, H37Rv strain (AID 1626).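 Further: bacteria incubated seven days before Alamar blue readout; 0% = bacteria only wells and 100% = bacteria with antibiotic wells.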 The note with it: active compounds read high, concentration not given here.
`O=C(CCCSc1nc(-c2ccco2)cc(C(F)(F)F)n1)Nc1ccc2c(c1)OCO2`: the inhibition (in general, the relative decrease from the control value, in per cent) was 6.6%.
Under `Cc1ccccc1Sc1ncnc2onc(C)c12` stands -3.01%; under `Cc1noc2ncnc(Sc3ccccc3Cl)c12`, 8.85%; under `CCn1c(SCc2ccc(C(=O)Nc3nccs3)cc2)nnc1-c1ccc(N)cc1`, 2.31%.
In the case of `CCn1c(SCc2ccc(C(=O)Nc3nccs3)cc2)nnc1-c1ccc(NC(C)=O)cc1`, the inhibition is 0.27%.
For `COC(=O)CNC(=O)c1cn(CC(C)C)c(=O)c2cc(OC)c(OC)cc12`, the inhibition was -2.81%.
For the compound `CC1CC(=O)c2cnc(N3CCOCC3)nc2C1` (stereo not given), the inhibition was 5.78%.
The figure for `O=C(CSc1nnnn1C1CCCC1)NCc1ccccc1` is -3.18%; for `N=c1n(CCN2CCCCC2)c2ccccc2n1CC(O)COc1ccccc1` (stereo not given) it is -5.72%; for `CCCn1c(=N)n(CC(O)COc2cccc(C)c2)c2ccccc21` (stereo not given) it is 4.16%.
The figure for `COc1ccc(OCC(O)Cn2c(=N)n(CCN3CCOCC3)c3ccccc32)cc1` (stereo not given) is 3.12%; for `CCCCn1c(=N)n(CC(O)COc2cccc(C)c2)c2ccccc21` (stereo not given) it is 0.69%.
Under `CC(C)N1CCN(Cc2nc3c(s2)CCCC3)CC1CCO` (stereo not given) stands -2.24%.
As to `COc1cc([C@@H]2c3cc4c(cc3[C@@H](NC3CCN(Cc5ccccc5)CC3)[C@H]3COC(=O)[C@H]23)OCO4)cc(OC)c1O`, the inhibition is 51.2%.
Under `CC1=C(C(=O)OCc2ccc(C)cc2)C(c2ccc(O)c([N+](=O)[O-])c2)NC(=O)N1` (stereo not given) stands -1.03%; under `COc1ccc(S(=O)(=O)N(CC(=O)NCC2CCCO2)c2ccccc2)cc1OC` (stereo not given), -6.11%; under `Cc1cc(-c2ccc(Cl)cc2Cl)c(C#N)c(=O)[nH]1`, -3.23%.
The figure for `Cc1ncn2cc(-c3ccc(Cl)cc3Cl)[nH]c(=O)c12` is 11.2%; for `O=c1[nH]c(=O)n(-c2ccccc2)c2c1C(C(F)(F)F)(C(F)(F)F)N=C(CCC1CCCCC1)N2` it is -0.92%.
Under `Cc1nc(N2CCOCC2)c2c(C)c(C(=O)Nc3ccccc3Cl)sc2n1` stands 0.57%.
For the compound `Cc1nc(N2CCN(c3ccccn3)CC2)c2c(C)c(C(=O)Nc3ccc(F)cc3F)sc2n1`, the inhibition is 79.3%.
Under `Cc1nc(N2CCCCC2)c2c(C)c(C(=O)Nc3ccccc3C(F)(F)F)sc2n1` stands 1.26%.
The figure for `Cc1nc(N2CCOCC2)c2c(C)c(C(=O)Nc3ccc(F)cc3F)sc2n1` is -1.7%.
Under `CCN=C1NN=C(c2cc(C)n(Cc3ccco3)c2C)CS1` stands 8.94%; under `CCN(CCCNC(=O)CN(C)S(=O)(=O)c1ccc2c(c1)CCC(=O)N2)c1cccc(C)c1`, -2.39%.
For `O=C(COC(=O)C1CCN(S(=O)(=O)c2cccs2)CC1)Nc1ccccc1Br`, the inhibition was -7.27%.
The figure for `CCCCn1c(=O)[nH]c2ccccc21` is 3.85%; for `O=c1[nH]c2ccccc2n1CCCN1CCCCC1` it is -2.47%; for `O=C(Nc1cccc(Cl)c1)/C(=C\c1cccnc1)NC(=O)c1ccco1` it is 2.59%.
The figure for `Cc1ccc(OCCNC(=O)c2cccc(Oc3ccc(C(F)(F)F)cc3[N+](=O)[O-])c2)cc1` is 1.39%; for `CN1CCN(Cc2c(O)ccc3cc(Br)ccc23)CC1` it is 21%.
Under `Oc1ccc2ccccc2c1CN1CCCC1` stands 12.7%; under `Cc1ccc2c(c1)C1CN(C)CCC1N2C(=O)c1cn(-c2ccccc2)nc1-c1ccccc1` (stereo not given), 10.5%.
As for `CC(=O)Nc1ccc(C(=O)NCC(=O)OCc2c(F)cccc2Cl)cc1`, the inhibition was -1.08%.
For the compound `O=C(CNC(=O)c1ccc(-c2ccccc2)cc1)OCc1c(Cl)cccc1Cl`, the inhibition was -1.9%.
As for `COc1ccc(N(C(=O)c2ccco2)C(C(=O)NC2CCCC2)c2ccc(N(C)C)cc2)cc1` (stereo not given), the inhibition is -10.8%.
Turning to `COc1ccc(NC(=O)N/C=C/c2ccccc2)cc1`, the inhibition is -0.86%.
The figure for `COc1ccccc1C(C[N+](=O)[O-])c1c(N)n(C)c(=O)n(C)c1=O` (stereo not given) is 40.8%; for `COc1cc(C(C[N+](=O)[O-])c2c(N)n(C)c(=O)n(C)c2=O)ccc1O` (stereo not given) it is 1.8%.
Take `CCCOc1cccc(C2C(C(=O)c3ccco3)=C(O)C(=O)N2CCN(CC)CC)c1` (stereo not given): the inhibition is -7.15%.
With `CC(C(=O)N1CCCC1)N1CCN(c2ccccc2O)CC1` (stereo not given), the inhibition is -5.08%.
The figure for `C/C(O)=C(\N=Nc1cc(C)ccc1O)C(N)=O` is 0.25%.
The figure for `Cc1ccc(Cn2ccc(NC(=O)c3cc(C4CC4)on3)n2)cc1` is -5.45%; for `COc1ccc(Cn2c(C(C)C)nc3sc4ccccc4c(=O)c3c2=O)cc1` it is 17.7%.
Under `CCc1nc2sc3ccccc3c(=O)c2c(=O)n1CCOC` stands -3.87%.
In the case of `O=C(COc1ccccc1Br)Nc1ccccc1C(F)(F)F`, the inhibition is 1.69%.
The figure for `O=c1c2[nH]c3ccccc3c2ncn1CCC1=CCCCC1` is -3.83%.
Under `COc1ccc2[nH]c3c(NCCC4=CCCCC4)ncnc3c2c1` stands 50.8%; under `CCNC(=S)NNC(=S)NCc1ccccc1`, -6.54%; under `CCOC(=O)c1ccc(NC(C)=O)c([N+](=O)[O-])c1`, -0.43%.
Under `CCCNc1ccc(C(=O)OCC)cc1[N+](=O)[O-]` stands -2.78%; under `COc1cc(S(N)(=O)=O)c(OC)cc1N`, -5.42%.
On to `COC(=O)CCn1nc(-c2ccc(Cl)cc2)c2ccccc2c1=O`, for which the inhibition was 0.44%.
On to `CCCNC(=O)C1CCN(S(=O)(=O)c2cccc3nonc23)CC1`, for which the inhibition was 3.34%.
With `O=C(NCc1cccs1)C(=O)NCC(c1ccco1)N1CCN(c2ccccc2F)CC1` (stereo not given), the inhibition is 4.89%.
Under `O=C(/C=C\c1ccco1)Nc1nc(-c2ccccc2)cs1` stands 9.29%; under `CC1CC1C(=O)Nc1nc(-c2ccc(Cl)s2)cs1` (stereo not given), 9.3%.
The figure for `C[C@@H](C(=O)Nc1nc(-c2ccccn2)cs1)N1C(=O)C2CCCCC2C1=O` (stereo not given in full) is 1.46%; for `Cc1csc(NC(=O)C2CCCC2)n1` it is -11.7%; for `CC(=O)Nc1ccc(C(=O)Nc2nc(-c3ccccn3)cs2)cc1` it is 0.25%.
In the case of `Cc1ccnc2nc(C(=O)Nc3nc(-c4ccccn4)cs3)nn12`, the inhibition is -1.5%.
Consider `O=C(/C=C/c1ccco1)Nc1nc(-c2ccccc2)cs1`, for which the inhibition is 9.68%.
Under `CC1CC1C(=O)Nc1nc(-c2ccccc2)cs1` (stereo not given) stands -12.6%; under `O=C(NCc1ccc(F)cc1)C1CCCN(S(=O)(=O)c2cccc3nsnc23)C1` (stereo not given), -3.19%.
Under `NC1=NC(=O)C(Cc2cc(Cl)ccc2Cl)S1` (stereo not given) stands -5.29%; under `CCOC(=O)C1(C)NC(c2ccc(OC)c(OC)c2)C2C(=O)N(CC)C(=O)C21` (stereo not given), -0.15%.
Under `O=C(O)c1ccc(S(=O)(=O)c2ccc(Sc3ccc(C(=O)O)c(C(=O)O)c3)cc2)cc1` stands -20.9%; under `CCOC(=O)COc1ccc(S(=O)(=O)NCc2ccco2)cc1`, 10.1%.
In the case of `Cc1cc(C(=O)N2CCOCC2)c(C)o1`, the inhibition is -4.61%.
`COCCOc1ccc(C(F)(F)F)cc1NC(=O)c1ccc(C)cc1`: the inhibition was 2.93%.
As to `CCN1C(=O)CC(c2ccco2)Sc2ccccc21` (stereo not given), the inhibition was 4.45%.
Under `O=P(O)(O)C12CC3CC(CC(C3)C1)C2` stands 1.57%.
As to `O=C(/C=C/c1cccc([N+](=O)[O-])c1)NCCSCc1ccc(Cl)cc1`, the inhibition is 11.2%.
Under `CC(C)(C)c1cc(C(=O)NCC(=O)OCC(=O)c2cccc([N+](=O)[O-])c2)cc(C(C)(C)C)c1` stands -4.29%.
Regarding `Cc1cccc([N+](=O)[O-])c1NC(=O)CN(Cc1ccccc1)Cc1ccccc1`, the inhibition was -0.69%.
Under `CN(CCc1ccccn1)c1ncnc2[nH]ncc12` stands 2.15%; under `O=C(Nc1nc(-c2cc(Cl)sc2Cl)cs1)c1ccc(Br)s1`, 1.52%; under `O=C(Nc1nccs1)c1cc(Cl)ccc1[N+](=O)[O-]`, 3.23%.
`CC(=O)Nc1ccc(-c2csc(NC(=O)C3CC(=O)N(c4ccc5c(c4)OCCO5)C3)n2)cc1` (stereo not given): the inhibition was -1.99%.
For `COc1cccc2sc(Nc3nc(-c4ccncc4)cs3)nc12`, the inhibition was 1.36%.
The figure for `COc1ccc(-c2csc(NC(=O)C3CC(=O)N(c4ccc5c(c4)OCCO5)C3)n2)cc1` (stereo not given) is 28%; for `Cc1csc(NC(=O)c2ccc(Cl)cc2[N+](=O)[O-])n1` it is -4.05%.
On to `O=C(NCc1ccccn1)c1ccc(Br)s1`, for which the inhibition is -0.44%.
With `COc1cccc2sc(NN)nc12`, the inhibition was 7.32%.
The figure for `Cc1ccc(C(=O)Nc2nc(-c3cc(Cl)sc3Cl)cs2)cc1` is 3.4%.
Take `COc1ccccc1C(=O)Nc1c(C)cc(Br)cc1C`: the inhibition was 21.1%.
With `CCCN1C(=O)C(O)(CC(=O)c2cccc(OC)c2)c2ccccc21` (stereo not given), the inhibition was -1.3%.
On to `O=C(O)c1ccc(N2C(=O)CC(SC(=NCc3ccc4c(c3)OCO4)Nc3ccccc3)C2=O)cc1` (stereo not given), for which the inhibition was 1.43%.
Under `CCc1ccc(NC(=O)c2cnn(-c3ccccc3)c2C)cc1` stands 1.29%; under `COc1ccc(-n2c(Cc3cccs3)nnc2SCC(=O)Nc2ccc3c(c2)OCCO3)cc1`, -1.02%.
With `COc1ccc(-c2cc(C(=O)NC3CCCC3)no2)cc1OC`, the inhibition is 9.4%.
The figure for `O=[N+]([O-])c1cccc(-c2nnc(CNC3CC3)o2)c1` is 1.99%; for `CC(C)c1ccc(OCC(=O)N2CCCCCC2)c(Br)c1` it is 4.07%; for `Cc1ccc(NC(=O)C2CC(=O)Nc3nncn32)cc1` (stereo not given) it is -5.26%.
The figure for `Cc1c(Cl)cccc1S(=O)(=O)Nc1ccnn1C` is -14.5%.
